Among the data in PubChem BioAssay (EPA / NIEHS) are outcome and AC50 values, retold here.

Results filed as inconclusive are left out. A structure can be active in one record and inactive in another. Calls of active or inactive are those of the source. Rule for the calls: active = hit-call score of the fitted dose curve at least 0.9, where 1 is the maximum; inconclusive = response in the unintended direction; inactive = score below 0.9. Where a SMILES comes first, the peptide text is derived from it. Bridges are numbered along the chain shown (N, C = ends). [ ]: non-standard residue; d: D form. The star is where a group is joined. Ileψ(thiazoline)Cys = CC[C@H](C)[C@H](N)C1=N[C@H](C(=O)*)CS1; dOrn = NCCC[C@@H](N)C(=O)O

The AC50 is the concentration at which the activity in the assay is half-maximal.

Cellular tumor antigen p53 (Homo sapiens), sequence (P04637 whole entry, looked up, the tested form may be a part): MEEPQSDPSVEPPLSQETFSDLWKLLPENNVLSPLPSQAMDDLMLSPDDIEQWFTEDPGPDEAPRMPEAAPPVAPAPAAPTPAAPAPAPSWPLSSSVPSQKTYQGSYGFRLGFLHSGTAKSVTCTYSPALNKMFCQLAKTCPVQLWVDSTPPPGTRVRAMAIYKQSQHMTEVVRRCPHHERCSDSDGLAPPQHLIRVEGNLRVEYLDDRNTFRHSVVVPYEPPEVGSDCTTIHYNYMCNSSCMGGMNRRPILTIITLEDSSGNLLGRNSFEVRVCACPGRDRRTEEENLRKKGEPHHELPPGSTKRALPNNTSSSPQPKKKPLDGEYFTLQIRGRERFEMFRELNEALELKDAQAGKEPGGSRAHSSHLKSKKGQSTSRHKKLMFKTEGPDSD

This experiment deals with Cellular tumor antigen p53 (Homo sapiens) (UniProt P04637). Nature of the experiment: TOX21_p53_BLA_p4_ratio: Tox21 HCT-116 p53 Agonism Beta-lactamase Assay, Ratio, Phase 4 (AID 2283601). The source says:
TOX21_p53_BLA_p4 is a cell-based, single-readout assay that uses HCT116, a human intestinal cell line, […] in a 1536-well plate.TOX21_p53_BLA_p4_ratio is an assay readout measuring reporter gene via receptor activity and designed using inducible reporter (beta lactamase induction) detected with GAL4 b-lactamase reporter gene. The signal is derived from the ratio of cleaved (ch2) to uncleaved (ch1)reporter gene substrate used as the measure of target activity.Data from the assay component TOX21_p53_BLA_p4_ratio was analyzed into 1 assay endpoint. This assay endpoint, TOX21_p53_BLA_p4_ratio, was analyzed in the positive analysis fitting direction relative to DMSO as the negative control and baseline of activity. Using a type of inducible reporter, gain-of-signal activity can be used to understand changes in the reporter gene as they relate to the gene TP53. Furthermore, this assay endpoint can be referred to as a primary readout, because this assay has produced multiple assay endpoints where this ratio serves a reporter gene function to understand target activity. To generalize the intended target to other relatable targets, this assay endpoint is annotated to the DNA binding intended target family, where the subfamily is tumor suppressor.
Thawing Method: Place 14 mL of pre-warmed thaw medium into a 15 mL of conical tub. Remove the vial of cells to be thawed from liquid nitrogen and thaw rapidly by placing at 37C in a water bath with gentle agitation for 1-2 minutes. Decontaminate the vial by wiping with 70% ethanol before opening in a biological safety cabinet. Transfer the vial contents drop-wise into 14 mL of thaw medium in a sterile 15-mL conical tub. Centrifuge cells at 900 rpm for 4 minutes and resuspend in thaw medium. Transfer contents to the T75 tissue culture flask containing Thaw Medium and place flask in a humidified 37C/5% CO2 incubator. Switch to growth medium at first passage.Propagation Method: Aspirate medium, rinse once in DPBS, add 0.25% Trypsin/EDTA and swirl to coat the cell evenly. Add an equal volume of Growth Medium to inactivate Trypsin after 2-3 minutes incubation at 37C. Centrifuge cells at 900 rpm for 4 minutes and resuspend in growth medium. Cell should be passage or fed at least twice a week.Assay Protocol: Harvest cells from culture in growth medium and resuspend in assay medium. 2.2 Dispense 4000 cells/5 uL/well into 1536-well black/clear bottom plates using a Multidrop dispenser. After the cells were incubated at 37C for 5 hours, 23 nL of compounds dissolved in DMSO were transferred to the assay plate by a PinTool resulting in a 217-fold dilution. Incubate the plates for 16 hours at 37C, 5% CO2. Add 1 uL of 6X LiveBLAzer FRET B/G (CCF4-AM) Substrate Mixture to each well using a BioRAPTR dispenser and incubate the plates at room temperature for 2 hours. Measure fluorescence intensity at 460 and 530 nm emission and 405 nm excitation by an Envision detector. Data is expressed as the ratio of 460nm/530nm emissions. Add 4 uL of Cell-titer Glo to each well using BioRAPTR and incubate the plates at room temperature for 2 hours. Measure fluorescence intensity by a VewLux plate reader.
Consider `O=C(O)C(Cc1cc(I)c(O)c(I)c1)c1ccccc1` (stereo not given), for which the outcome was inactive.

As for `Nc1ncnc2c1ncn2[C@H]1CC[C@@H](CO)O1`, the result was inactive.

As for `Cc1ccc([N+](=O)[O-])cc1Cl`, the result was inactive.

With `CC[C@H](C)[C@H](N)C1=N[C@H](C(=O)N[C@@H](CC(C)C)C(=O)N[C@H](CCC(=O)O)C(=O)N[C@H](C(=O)N[C@H]2CCCCNC(=O)[C@H](CC(N)=O)NC(=O)[C@@H](CC(=O)O)NC(=O)[C@H](Cc3cnc[nH]3)NC(=O)[C@@H](Cc3ccccc3)NC(=O)[C@H]([C@@H](C)CC)NC(=O)[C@@H](CCCN)NC2=O)[C@@H](C)CC)CS1` ({Ileψ(thiazoline)Cys}-L[dE]IK[dOrn]I[dF]H[dD]N; lactam 4-C), the outcome was inactive.

As for `Cc1c(C)c2c(c(C)c1OC(=O)CCC(=O)O)CC[C@@](C)(CCC[C@H](C)CCC[C@H](C)CCCC(C)C)O2`, the outcome was inactive.

As to `COc1ccc(Br)c(C)c1`, the outcome was inactive.

Consider `ICCc1ccccc1`, for which the result was inactive.

For the compound `NC(Cc1ccc(Cl)cc1)C(=O)O` (stereo not given), the outcome was inactive.

Turning to `Oc1ccc(C2(c3ccc(O)cc3)CC3CC2C2CCCC32)cc1` (stereo not given), the concentration at half-maximal activity (AC50) is 83.1 µM (active).

On to `CC(C)=CCC/C(C)=C/CC/C(C)=C/CCC(=O)OC/C=C(\C)CCC=C(C)C`, for which the outcome was inactive.

On to `CCO`, for which the result was inactive.

For `O=S(=O)(O)c1ccc2nc(-c3ccccc3)[nH]c2c1`, the outcome was inactive.

With `CCOC(=O)Cn1c(=O)sc2cccc(Cl)c21`, the result was inactive.

`CC(C)[C@@H]1CC[C@@H](C)C[C@H]1OC(=O)c1ccccc1O`: the outcome was inactive.

Turning to `CC(C(=O)O)c1cccc(Oc2ccccc2)c1` (stereo not given), the result was inactive.

As for `CN=C(NC#N)NCCSCc1csc(N=C(N)N)n1`, the outcome was inactive.

`C=C(C)CC(C)(C)C`: the outcome was inactive.

As for `O=C(O)O`, the result was inactive.

Take `C=C[C@]1(C)C[C@@H](OC(=O)CSC(C)(C)CNC(=O)[C@H](N)C(C)C)[C@]2(C)[C@H](C)CC[C@]3(CCC(=O)[C@H]32)[C@@H](C)[C@@H]1O`: the outcome was inactive.

On to `c1cnc2c(n1)CCCC2`, for which the outcome was inactive.

For `O=C(Cn1ccnc1[N+](=O)[O-])NCc1ccccc1`, the result was inactive.

In the case of `CN(C)CCc1c[nH]c2ccc(C[C@H]3COC(=O)N3)cc12`, the outcome was inactive.

Consider `O=C(c1ccccc1)c1ccc2n1CCC2C(=O)O` (stereo not given), for which the half-maximal activity concentration (AC50) was 43.6 µM (active).

As to `COc1ccccc1/C=C/C=O`, the outcome was inactive.

In the case of `Cc1ncc([N+](=O)[O-])n1CC(C)O` (stereo not given), the result was inactive.

Consider `CC(=O)O[C@H]1CC[C@@]2(C)C(=CC[C@H]3[C@@H]4CC[C@H](C(C)=O)[C@@]4(C)CC[C@@H]32)C1`, for which the outcome was inactive.

`C[C@H](CCC(=O)O)[C@H]1CC[C@H]2[C@@H]3CC[C@@H]4C[C@H](O)CC[C@]4(C)[C@H]3C[C@H](O)[C@]12C`: the half-maximal activity concentration (AC50) was 87.2 µM (active) and the outcome was inactive.

As to `CC1Cc2ccccc2N1NC(=O)c1ccc(Cl)c(S(N)(=O)=O)c1` (stereo not given), the result was inactive.

Turning to `C[C@H](NCCc1ccc(O)cc1)[C@H](O)c1ccc(O)cc1`, the outcome was inactive.

For the compound `NS(=O)(=O)c1cc2c(cc1C(F)(F)F)NC(Cc1ccccc1)NS2(=O)=O` (stereo not given), the outcome was inactive.

For the compound `CCN1CCC[C@H]1CNC(=O)c1cc(S(N)(=O)=O)ccc1OC`, the outcome was inactive.

On to `CCCCCCC/C=C/C=O`, for which the outcome was inactive.

For `CC/C=C\C/C=C\C/C=C\C/C=C\C/C=C\CCCC(=O)O`, the outcome was inactive.

In the case of `C/C=C/c1ccc(OCC)c(O)c1`, the result was inactive.

As for `CC(=O)[C@H]1CC[C@H]2[C@@H]3C=CC4=CC(=O)CC[C@@]4(C)[C@@H]3CC[C@]12C`, the outcome was inactive.

As for `c1ccc2sc(SN3CCOCC3)nc2c1`, the result was inactive.

Take `CCCC(C)c1ccccc1O` (stereo not given): the result was inactive.

Regarding `CN1CCCC1`, the result was inactive.

Turning to `CC[C@@H](C(=O)[C@@H](C)[C@@H](O)[C@H](C)[C@@H]1O[C@@H]([C@@H](CC)C(=O)O)CC[C@@H]1C)[C@H]1O[C@]2(C=C[C@@H](O)[C@]3(CC[C@@](C)([C@H]4CC[C@](O)(CC)[C@H](C)O4)O3)O2)[C@H](C)C[C@@H]1C`, the outcome was inactive.
